This is an account of results in PubChem BioAssay (NCI).

Each structure is given as a SMILES string. About 79,000 compounds went through this panel and 15% of them were active in at least one assay; those are over-represented in the sample as a whole. Unmarked numbers belong to inactive results. Calls of active or inactive are those of the source. Rule as the data show it: active = growth inhibition above about 70%; inactive = the rest.

A short description of assay [1]: NCI Yeast Anticancer Drug Screen. Data for the rad50 strain (AID 155).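 Also: 0% = growth of vehicle-only cultures of the same strain.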 To be noted: S. cerevisiae rad50 strain growth inhibition; at 50.0 µM; hits give high values. The essentials: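 A DNA repair-deficient yeast mutant serves as the test organism; compound-induced growth inhibition is calculated against vehicle-treated cells.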
Assay [2] can be described thus: NCI Yeast Anticancer Drug Screen. Data for the mlh1 rad18 strain (AID 175). To be noted: S. cerevisiae mlh1 rad18 strain growth inhibition; at 50.0 µM; hits give high values. The essentials: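 Compound-treated yeast growth, normalised to vehicle controls. Strain bears defined DNA repair mutations.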
Assay [3] can be described thus: NCI Yeast Anticancer Drug Screen. Data for the mec2-1 strain (AID 157). To be noted: S. cerevisiae mec2-1 strain, at 50.0 µM, hits give high values. The essentials: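 Cells of the genetically defined mec2-1 yeast strain are incubated with test compound. Inhibition of growth is calculated against vehicle-treated controls.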
The nature of assay [4]: NCI Yeast Anticancer Drug Screen. Data for the sgs1 mgt1 strain (AID 161).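 Also: 0% = growth of cultures given vehicle only.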 To be noted: S. cerevisiae sgs1 mgt1 strain, at 50.0 µM, hits give high values. The essentials: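 Read-out: growth inhibition vs vehicle controls. Cells: mutant yeast strain deficient in DNA damage repair.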
Assay [5] is described as follows: NCI Yeast Anticancer Drug Screen. Data for the cln2 rad14 strain (AID 165).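 Also: 0% = growth equal to vehicle treated cultures.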 To be noted: S. cerevisiae cln2 rad14 strain, at 50.0 µM, hits give high values. The essentials: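 The screen exposed genetically defined yeast (cln2 rad14) to test compounds and scored growth inhibition relative to vehicle-treated controls.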
Assay [6] is described as follows: NCI Yeast Anticancer Drug Screen. Data for the bub3 strain (AID 167). To be noted: S. cerevisiae bub3 mutant strain, at 50.0 µM, hits give high values. In outline:
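Inhibition values come from growth of compound-treated mutant yeast normalised to vehicle-treated controls.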

As to `NC(=O)NC(CCCN=C(N)N)C(=O)O` (stereo not drawn), the growth inhibition is -21.4% in assay [1] and -36.1% in assay [2].

For the molecule `CCCCCCCC/C=C\CCCCCCCCOC(N)=O`, the growth inhibition in assay [1] was -30.7%; in assay [3] it was -26.8%; in assay [2], -17.1%.

Turning to `CCOc1ccc(Br)cc1/C=C1\N=C(c2ccccc2)OC1=O`, the figures for the growth inhibition in assay [1], in assay [3] and in assay [2] were -2.25%, -12.2% and 1.7%, respectively.

As for `CC(=O)C(C(C)=O)c1ccccc1`, the growth inhibition in assay [1] was -5.15%; in assay [4], 3.05%; in assay [2], -5.75%.

On to `CC1=C(/C=C/C(C)=C/C=C/C(C)=C/C(=O)Nc2ccc(O)cc2)C(C)(C)CCC1`, for which the growth inhibition is -28.4% in assay [1]; -2.3% in assay [4]; 6.45% in assay [5]; 12.2% in assay [6]; -13.2% in assay [2].

`CCOc1ccc(Br)cc1/C=N/NS(=O)(=O)c1ccc(C)cc1`: the results for the growth inhibition in assay [1], in assay [3] and in assay [2] were 46.7%, 29.1% and 8.35%, respectively.

Consider `Cc1ccc(CNc2ccc(F)cc2)cc1`, for which the growth inhibition in assay [1] is 29.9%; in assay [3], 28.9%; in assay [2] it was 19.8%.

Turning to `COc1ccc(C)cc1NC(=S)C#N`, the growth inhibition is 12.6% in assay [1]; -0.15% in assay [4]; -18.6% in assay [5]; 1.3% in assay [6]; -44.9% in assay [2].

Regarding `O=C1c2ccccc2-c2c1c1ccccc1c(=O)n2CCO`, the growth inhibition was 76.8% (active) in assay [1]; 60.4% in assay [4]; 60.6% in assay [5]; 51.9% in assay [6]; 62.8% in assay [2].

`N#C/C(=C/c1ccc(O)c(O)c1)C(N)=O`: the figures for the growth inhibition in assay [1], in assay [3] and in assay [2] were 23.6%, -4.15% and 17.1%, respectively.

As for `O=C(CCc1ccc(O)cc1)N/N=C/c1cc(Br)ccc1O`, the growth inhibition in assay [1] was -29.6%; in assay [3], -38.4%; in assay [2], -20.6%.

As for `O=C(/C=C(\[O-])c1ccccc1)CCCCCCC(=O)/C=C(\[O-])c1ccccc1.O=C(/C=C(\[O-])c1ccccc1)CCCCCCC(=O)/C=C(\[O-])c1ccccc1.O=C(/C=C(\[O-])c1ccccc1)CCCCCCC(=O)/C=C(\[O-])c1ccccc1.[Y+3].[Y+3]`, the growth inhibition is 7.3% in assay [1], 8.75% in assay [4], 15.4% in assay [6] and -1.85% in assay [2].

As for `COc1ccc(COC(=O)N=[N+]=[N-])cc1`, the growth inhibition is 19.1% in assay [1], 3.85% in assay [3] and 13.4% in assay [2].

As to `CCOc1cccc(/C=C2\N=C(c3ccccc3)OC2=O)c1`, the growth inhibition in assay [1] was 4.35%; in assay [3], 25%; in assay [2], 10.9%.

As to `CCCCCCC(=O)CCCC(C)CCCC(C)C` (stereo not drawn), the growth inhibition in assay [1] is -13.5%; in assay [2], -3.85%.

Regarding `O=C(/C=C/c1ccccc1)Nc1ccccc1`, the growth inhibition is 12.9% in assay [1], 6.35% in assay [4], 7.05% in assay [6] and 35.6% in assay [2].

Turning to `N#CCC(=O)OCCCCOC(=O)CC#N`, the growth inhibition in assay [1] was -8.3%; in assay [3] it was -22.3%; in assay [2] it was 15.4%.

With `COc1ccccc1-c1n[nH]c(-c2ccccc2O)n1`, the growth inhibition in assay [1] was 31.7%; in assay [4] it was 27.8%; in assay [5] it was -10.7%; in assay [6] it was 22.9%; in assay [2], -54.1%.

With `CC/C(=C\c1cccc([N+](=O)[O-])c1)C(=O)O`, the growth inhibition in assay [1] is -9.65%; in assay [2], -5.55%.

For the molecule `Clc1c(Cl)c(Cl)c2nn(C3CCCO3)nc2c1Cl` (stereo not drawn), the growth inhibition in assay [1] is 15.3%; in assay [4], -5.9%; in assay [5], -17.1%; in assay [6] it was 12.1%; in assay [2], -45.6%.

With `O=C(N/N=C/c1ccc2c(c1)CCC2)c1cccc([N+](=O)[O-])c1`, the growth inhibition in assay [1] was -17.9%; in assay [3], -30.9%; in assay [2] it was -15.8%.

Take `CC1(C)Oc2ccc3c(=O)cc(-c4ccc(F)cc4)oc3c2C1C(=O)O` (stereo not drawn): the growth inhibition is -2.3% in assay [1]; -12.2% in assay [4]; -9.1% in assay [5]; 8.1% in assay [6]; -28.8% in assay [2].

With `O=C(NC(CO)C(O)c1ccc([N+](=O)[O-])cc1)C(Cl)Cl` (stereo not drawn), the growth inhibition in assay [1] is -32.2%; in assay [3] it was -35.6%; in assay [2] it was -19.5%.

Turning to `COc1ccc(/C(C#N)=C2C=C(Cl)/C(=N/O)C=C/2Cl)cc1`, the growth inhibition was -6.55% in assay [1], -7.45% in assay [3] and -19.2% in assay [2].
